# This is a sample that favours compounds with a hit; in the whole collection about 0.85% have one here.
# GLS inh: qHTS for Inhibitors of Glutaminase (GLS). GLS enzymatic activity, qHTS titration. Glutaminase kidney isoform, mitochondrial (Homo sapiens), O94925. AID 624170, 2012. Potency, µM (series often up to 45.5 µM), actives largely listed as inhibitors. 0.21% of 410,000 active
#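 Glutamate formation by hKGA was monitored fluorometrically using coupled glutamate oxidase, HRP and Amplex Red. Substrate was added as 1 mM L-glutamine solution; incubation was 30 min at RT after an initial read.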
# APE1 inh: qHTS Assay for Inhibitors of the Human Apurinic/apyrimidinic Endonuclease 1 (APE1). Potency, µM (series often up to 65.8 µM), hits mostly inhibitors. recombinant APE1, TAMRA/BHQ-2 abasic DNA cleavage fluorescence. DNA repair nuclease/redox regulator APEX1 (Homo sapiens), P27695. 0.35% of 350,000 active; also: nearly all actives have a fitted effect of over 55% in size
#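 Readout is kinetic fluorescence (ex 525, em 598 nm) from cleavage of 50 nM TAMRA/BHQ-2 THF abasic duplex by 0.75 nM APE1, compound added 15 min beforehand at RT.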
# Tb PGK inh: qHTS Assay to Find Inhibitors of Phosphoglycerate Kinase | Phosphoglycerate kinase, glycosomal (Trypanosoma brucei brucei), P07378 | Potency, µM (top dose mostly 57.5 µM), usual class: inhibitors | PGK/GAPDH coupled, Kinase-Glo luminescence, 60 min | AID 602233, 2012 | 0.043% of 380,000 active; also: nearly all actives have a fitted effect of over 60% in size
#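 Luminescent ATP detection (Kinase-Glo Plus) follows a 60-minute room-temperature incubation, with wells lacking PGK as controls. Buffer: 100 mM TEA (pH 7.6), 5 mM MgCl2, 0.01% Tween-20. Coupling enzyme GAPDH (100 nM final) supplies unstable 1,3-BPG in-well.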
# BLM helicase inh: qHTS Assay for Inhibitors of Bloom's syndrome helicase (BLM); RecQ-like DNA helicase BLM (Homo sapiens), P54132; recombinant BLM DNA unwinding, fluorescence dequenching; Potency, µM (top dose mostly 56.1 µM), actives largely listed as inhibitors; 0.2% of 350,000 active; AID 2528, 2010; also: nearly all actives have a fitted effect of over 35% in size
# TDP1 block: qHTS Assay for Inhibitors of Tyrosyl-DNA Phosphodiesterase (TDP1). Potency, µM (top dose mostly 130 µM), usual class: inhibitors. recombinant TDP1, AlphaScreen DNA substrate cleavage. 0.28% of 350,000 active; also: nearly all actives have a fitted effect of over 40% in size
#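 Recombinant E. coli-expressed Tdp1 (1 nM) preincubated with compound 15 min at RT, then 5'-biotin/3'-phosphotyrosine-FITC DNA substrate (15 nM) added for 5 min. AlphaScreen beads (10 ug/ml) added, 10 min RT; tyrosine-FITC cleavage read as signal loss.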
# RECQ1 inh: qHTS Assay for Inhibitors of RecQ-Like Dna Helicase 1 (RECQ1). RECQ1 DNA unwinding, red fluorescence kinetic read. 0.54% of 240,000 active. Potency, µM (doses to about 57.3 µM), most hits filed as inhibitors. ATP-dependent DNA helicase Q1 (Homo sapiens), P46063; also: nearly all actives have a fitted effect of over 30% in size
# Target sequence (P46063 whole entry, looked up): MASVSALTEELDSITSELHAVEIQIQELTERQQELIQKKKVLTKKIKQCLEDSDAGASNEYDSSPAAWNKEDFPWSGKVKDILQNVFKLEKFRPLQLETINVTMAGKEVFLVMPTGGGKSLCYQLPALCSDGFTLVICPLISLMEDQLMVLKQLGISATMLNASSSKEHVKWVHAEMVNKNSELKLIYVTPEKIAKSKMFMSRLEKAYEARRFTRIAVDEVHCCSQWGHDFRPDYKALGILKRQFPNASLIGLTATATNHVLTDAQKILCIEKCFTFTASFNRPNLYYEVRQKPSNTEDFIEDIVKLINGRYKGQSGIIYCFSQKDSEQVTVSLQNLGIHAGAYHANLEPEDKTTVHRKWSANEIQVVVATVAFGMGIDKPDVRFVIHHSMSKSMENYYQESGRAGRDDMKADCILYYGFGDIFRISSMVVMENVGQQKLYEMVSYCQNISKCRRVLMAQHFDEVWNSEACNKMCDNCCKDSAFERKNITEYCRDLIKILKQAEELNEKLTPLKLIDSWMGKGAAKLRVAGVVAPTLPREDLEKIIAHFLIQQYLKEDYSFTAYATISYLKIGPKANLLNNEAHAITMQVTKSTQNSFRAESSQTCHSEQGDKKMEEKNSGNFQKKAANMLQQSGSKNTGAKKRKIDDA
#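 50 nM RECQ1T1 preincubated 15 min with compound in Tris pH 8.0 buffer with MgCl2, DTT, Tween-20 and 2.5 ug/ml poly(dI-dC); started with 200 nM TAMRA/BHQ-2 forked duplex and 2 mM ATP. Unwinding read as fluorescence (525/598 nm), two reads 2 h apart.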
# Numbers stand for hits; - = inactive; ? = inconclusive; . = not tested or not shown; [ ] = dose if it differs, or a comment. Calls follow the shape of the dose curve; as a rule, active = well fitted curve in the direction sought with a large enough effect; inconclusive = small, poorly fitted or top-dose-only effect, or another doubt; inactive = no such curve, though single readings can be large; an effect the other way counts as inactive or inconclusive.
SMILES,GLS inh,APE1 inh,Tb PGK inh,BLM helicase inh,TDP1 block,RECQ1 inh
Cc1ccc(N)c(Cl)c1,.,-,.,-,-,-
N=C1/C(=C\c2ccc(-c3cc(Cl)cc(Cl)c3)o2)C(=O)N=C2SC=C(c3ccccc3)N12,-,-,-,-,-,-
Cc1ccccc1C(=O)NNC(=S)Nc1cccc(C(F)(F)F)c1,17.8µM,-,-,-,-,-
CCCCCCCCCCCCCCCC(=O)OC[C@H](O)[C@H]1OC(=O)C(O)=C1O,.,8.91µM,.,.,.,.
CCCCCCCCCCCCCCCC(=O)O[C@@H]1CC(C)=C(\C=C/C(C)=C\C=C/C(C)=C\C=C\C=C(C)\C=C\C=C(C)\C=C\C2=C(C)C[C@@H](OC(=O)CCCCCCCCCCCCCCC)CC2(C)C)C(C)(C)C1,-,.,.,.,.,.
CC1(C)CC(=O)C2=C(C1)Nc1ccccc1S2,10µM,-,-,-,-,-
CCCCN(C(=O)c1cccc(-n2cccc2)c1)c1c(N)n(CCC)c(=O)[nH]c1=O,-,-,-,.,50µM,.
COc1ccc(-c2nnc3n2N=C(c2ccccc2OC)CS3)c(OC)c1,.,-,.,-,-,-
Cc1ccc(C(=O)Nc2cccc(C(F)(F)F)c2)cc1Nc1cncnc1,-,-,-,-,.,.
COc1cc(OC)c2c(O)c3c(c(-c4c5c(c(O)c6c(OC)cc(OC)cc46)CO[C@@H](C)[C@H]5O)c2c1)[C@H](O)[C@H](C)OC3,?,?,-,?,-,25.1µM
CCOc1ccc(OCCN2C(=O)c3ccccc3C2=O)cc1,-,-,-,-,-,.
CCNC(=O)[C@@H]1CCCN1C(=O)[C@H](CCCN=C(N)N)NC(=O)[C@H](CC(C)C)NC(=O)[C@@H](Cc1c[nH]c2ccccc12)NC(=O)[C@H](Cc1ccc(O)cc1)NC(=O)[C@H](CO)NC(=O)[C@H](Cc1c[nH]c2ccccc12)NC(=O)[C@H](Cc1cnc[nH]1)NC(=O)[C@@H]1CCC(=O)N1,?,.,.,-,.,.
CN1C(=CC=C2C=C(I)C(=O)C(I)=C2)C(C)(C)c2ccccc21,-,-,?,28µM,-,0.63µM
COCCn1c(=NC(=O)c2ccc(S(=O)(=O)N3CCc4ccccc4C3)cc2)sc2cc(S(N)(=O)=O)ccc21,-,-,-,-,-,-
O=C(COc1ccccc1Cl)Nc1cc(NC(=O)COc2ccccc2Cl)cc(C(=O)O)c1,-,-,?,-,35µM,.
O=C(c1ccc(=O)oc1)N1CCCc2ccccc21,16µM,32µM,?,?,18µM,?
N#Cc1c(NC(=O)COC(=O)c2ccc(O)cc2O)sc2c1CCC2,?,12µM,-,.,22µM,.
c1ccc(-c2csc(N3CCCCCC3)n2)cc1,-,-,-,-,-,-
Cc1cccc(C)c1NC(=S)NCCc1ccc(O)c(O)c1,3.98µM,-,-,-,-,-
C=C(C)C(=O)Nc1cccc(C2=NOC3(C2)C[C@@H](C(N)=O)N(C(=O)/C(C)=C/C)C3)c1 (some centres not stated),?,-,?,-,.,17.8µM
Cc1nc2sc(-c3ccccc3)cc2c(=O)n1N,-,-,20µM,-,-,-
COC(=O)CC1c2ccccc2C(Cc2ccc(OC)cc2)C(C)N1C(=O)OC (configuration not stated),.,-[12.4 µM],.,-[12.4 µM],-[21 µM],-[11.5 µM]
O=C(OCC#CCSc1nnc(-c2cccc3ccccc23)o1)c1cc2ccccc2s1,.,.,.,.,-,.
O=c1c2ccccc2[nH]c2ccc(O)cc12,5µM,?,-,-,40µM,.

# Screening data (PubChem)
